Measurements taken from ChEMBL document CHEMBL3988442, “University of Dundee, Small-Polar-MMV Screening Library” (2021).
Out of some 48,000 compounds screened, about 13,000 (27%) showed an effect of 50% or more. Some of the results follow.

The compounds below were run on Wolbachia pipientis (assay: Anti-Wolbachia Cell-Based Screen). Settings: 5 µM.
Assay type: functional
Parameters: scale not given: in the data most compounds retested in dose-response had high values

| Structure (SMILES) | Percent Effect [%] |
| --- | --- |
| CCc1ccc(S(=O)(=O)N2CCCC(c3ncc[nH]3)C2)s1 (configuration not stated) | -13.86 |
| O=C1CN(C(=O)c2ccc(F)cc2)CC(O)CN1Cc1cccs1 (configuration not stated) | 106.9 |
| COCCc1noc(CN2CCCC(Cn3cncn3)C2)n1 (configuration not stated) | 89.51 |
| O=C(NCCn1ccnc1)C1COCC(=O)N1Cc1ccccc1 (configuration not stated) | -11.36 |
| CCn1nc(C)cc1C(=O)N1C[C@@H]2C[C@@H](c3noc(C)n3)O[C@@H]2C1 | 118.5 |
| CC(C)N1CCCC(C(=O)NCc2noc(Cc3ccccc3)n2)C1 (configuration not stated) | -0.7063 |
| N#Cc1c(N2CCCN(C3CCOCC3)CC2)nc2ccccn12 | -1.844 |
| O=C(CC1CCCO1)Nc1ccn(Cc2cccc3cccnc23)n1 (configuration not stated) | -4.253 |
| CC(C)c1nc(C(=O)N2C[C@H](C(C)C)[C@@H](N)C2)cs1 | -1.889 |
| Cc1cc(N(C)C)nc(N2CCCC2c2ccccn2)n1 (configuration not stated) | 92.86 |
| CN1CCN(Cc2cn3c(n2)CN(C(=O)c2ccccn2)CC3)CC1.O=C(O)C(F)(F)F.O=C(O)C(F)(F)F.O=C(O)C(F)(F)F | 6.364 |
| COc1cccc(N2CCN(Cc3ncc[nH]3)CC2=O)c1 | -4.353 |
| c1ccc(-c2cc(CC3(NCc4ncc[nH]4)COC3)no2)cc1 | -5.291 |
| COc1ccccc1OC1CCN(c2nc(N)nc3[nH]cnc23)CC1 | -23.58 |
| O[C@@H]1C[C@H]2CN(Cc3ccsc3)[C@@H](Cc3ccccc3)CN2C1 | 108.5 |
| Cc1cc(CN(C)C(=O)c2ccc(F)cc2Br)no1 | -8.681 |
| Cn1cc(CN2CCCC(CCc3ccc(F)cc3)C2)cn1 (configuration not stated) | 5.496 |
| COC[C@@]12CCC[C@@H]1CN(C(=O)Cc1ccco1)C2 | -55.3 |
| Cn1ccc(C(=O)N2CCCC(Cc3cccc4cccnc34)C2)n1 (configuration not stated) | 100.6 |
| O=C(c1ccc2nncn2c1)N1CCCC1c1noc(C2CC2)n1 (configuration not stated) | -1.94 |
| COc1ccc(S(=O)(=O)C(F)(F)F)cc1NC(=O)CSC | 25.38 |
| O=C(NC1CC(F)(F)C1)[C@]12COC[C@H]1CN(Cc1ccsc1)C2 | -6.897 |
| Cc1ccc(CN(C)C(C(=O)O)c2ccc3c(c2)OCO3)o1 (configuration not stated) | 114 |
| Cc1nc2ccccc2c(=O)n1CCC(=O)N1CCSCC1 | -8.454 |
| O=C(COc1ccc2c(c1)CCC2)N1CCCC(n2cccn2)C1 (configuration not stated) | 22.49 |
| CCN1C(=O)C(C)(C)c2cc(NC(=O)c3ccco3)ccc21 | -4.693 |

| Structure (SMILES) | Percent Effect [%] |
| --- | --- |
| CC1(C)CN(C(=O)Nc2ccc(Cn3cccn3)cc2)CCO1 | -0.352 |
| CN(C)C(=O)N1CCc2c(CNc3ncccn3)cncc2C1 | -13.49 |
| COc1ccc(NC(=O)C(C)n2cncn2)cn1 (configuration not stated) | 104.1 |
| CNS(=O)(=O)CCCN1CCN(C(C)c2cccnc2)CC1 (configuration not stated) | 7.44 |
| Cc1cccc(S(=O)(=O)N2C[C@H]3C[C@H](C(=O)NCC4CC4)[C@@H](C2)O3)c1 | -9.673 |
| CCOc1ccc(CN(CCOC)C(=O)c2ccncc2Cl)cc1 | 0.1724 |
| COCC(c1ccccn1)N(C)C(=O)c1cc(-c2ccccc2O)n[nH]1 (configuration not stated) | -8.202 |
| O=C(Cc1cccs1)N1CCC(O)(CN2CCc3ccccc3C2)C1 (configuration not stated) | 105.2 |
| Cc1ccc(NC(=O)CS(=O)(=O)NC2CCC(C)CC2)nc1 (configuration not stated) | 0.19 |
| O=C(c1ccncc1)N1CCN(C(=O)c2coc3ccccc23)CC1 | -6.895 |
| O=C(CN1CCOC(CNc2cccnn2)C1)N1CCCCC1 (configuration not stated) | 113.9 |
| CN(Cc1ccc(F)cc1)CC1(O)CCN(C(=O)c2ccncc2)C1 (configuration not stated) | 120.1 |
| Cc1nc(CN2CCCC(N(C)CCc3ccncc3)C2)no1 (configuration not stated) | -4.077 |
| CCCc1cc(C(=O)NCCn2nc3ccccn3c2=O)[nH]n1 | 0.6756 |
| Cc1nc(CC(=O)N2CCN(c3ccc(N(C)C)cc3)CC2)cs1 | -7.561 |
| COc1ccc(N2CCN(C(=O)CCn3nccc3C)C(C)C2)cc1 (configuration not stated) | -2.814 |
| COCc1nc(CNC2CCCc3c2cnn3C(C)(C)C)cs1 (configuration not stated) | -7.69 |
| CC(C)(O)CCc1cccc(C(=O)NCc2nccs2)c1 | 1.829 |
| C[C@@H]1CN(C(=O)CCCN2CCCC2)CC[C@@]1(O)C1CCOCC1 | -4.515 |
| Cc1ccc(CNC(=O)c2ccc(S(=O)(=O)N3C[C@@H]4C[C@H]3CN4)cc2)o1 | 13.35 |
| Cc1nc(C)n(CC2CCCN(Cc3cc(C#N)ccc3F)C2)n1 (configuration not stated) | 126.4 |
| COCCNC(=O)c1nn(-c2cccc(C(C)C)c2)cc1O | -7.047 |
| CSCC(C)CNC(=O)N1CCSC(C)(C)C1 (configuration not stated) | -11.84 |
| Cc1nc(C2CCCN(C(=O)c3ccc(OCC4CC4)cc3)C2)no1 (configuration not stated) | -3.23 |
| CCOC(=O)COc1ccc(C(C)=O)c(O)c1 | 95.41 |
| COc1ccccc1CN1CCN(CCN2CCOC2=O)CC1 | -7.896 |
